The values that follow come from the antibiotic and cytotoxicity screens of Wong et al. (2023).

Hit rate of the full screen: of about 39,000 compounds, about 3,300 (8.5%) were called active. Shown is part of a subset that was picked to be rich in actives.

The assay relates to HepG2. Description: cytotoxicity call (relative viability < 0.9). To be noted: 10 µM.
Regarding `C[C@H]1CN([C@@H](C)CO)C(=O)c2cc(C#CC3(O)CCCC3)cnc2O[C@H]1CN(C)C(=O)Cc1ccncc1`, the cytotoxicity call was “inactive”. The result for `Cn1cnc(-c2cc3nccc(Oc4ccc(NC(=S)NC(=O)Cc5ccccc5)cc4F)c3s2)c1` reads “inactive”; that for `C[C@H](CO)N1C[C@H](C)[C@@H](CN(C)S(=O)(=O)c2cn(C)cn2)Oc2cc(C#Cc3ccccc3)ccc2S1(=O)=O`, “inactive”. The result for `COc1ccc(S(=O)(=O)N(C)C[C@@H]2OCCCC[C@H](C)Oc3ccc(NC(=O)Nc4ccc(C(F)(F)F)cc4)cc3C(=O)N([C@H](C)CO)C[C@H]2C)cc1` reads “inactive”; that for `COc1ccc(NC(=O)N(C)C[C@@H]2OCCCC[C@@H](C)Oc3ccc(NS(=O)(=O)c4ccc(Cl)cc4)cc3C(=O)N([C@@H](C)CO)C[C@@H]2C)cc1`, “inactive”; that for `C[C@H](CO)N1C[C@H](C)[C@H](CN(C)Cc2ccc(C(=O)O)cc2)OCCCC[C@H](C)Oc2ccc(NS(=O)(=O)c3ccc(Cl)cc3)cc2C1=O`, “inactive”. For `C[C@@H]1CN([C@@H](C)CO)S(=O)(=O)c2ccc(C#Cc3ccc(F)cc3)cc2O[C@H]1CN(C)S(=O)(=O)c1cn(C)cn1`, the cytotoxicity call was “inactive”. The result for `CCS(=O)(=O)N1C[C@]2(C1)CN([C@H](CO)c1c2c2ccc(cc2n1C)OC)C(=O)Nc1cccc(c1)F` reads “inactive”. The same measure for `COCCNC(=O)C[C@@H]1C[C@H]2c3cc(NC(=O)COC)ccc3O[C@H]2[C@@H](CO)O1`: “inactive”; for `C[C@H]1CN([C@@H](C)CO)C(=O)Cc2cc(NC(=O)CCCN(C)C)ccc2O[C@H]1CN(C)Cc1ccc(Oc2ccccc2)cc1`: “inactive”. On to `CCN(CC)CCOCCOC(=O)C(CC)(CC)c1ccccc1.O=C(O)CC(O)(CC(=O)O)C(=O)O`, for which the cytotoxicity call is “inactive”. The same measure for `N[C@@H](Cn1ccc(=O)n(Cc2ccccc2C(=O)O)c1=O)C(=O)O`: “inactive”; for `O=C1CCC(=O)NCC/C=C/CCN1`: “inactive”; for `C[C@H](CO)N1C[C@H](C)[C@@H](CN(C)C(=O)Nc2cccc3ccccc23)Oc2ccc(NC(=O)Nc3ccccc3)cc2C1=O`: “inactive”. The same measure for `Cc1ccc(-c2ccc3c(c2)O[C@H](CN(C)C(=O)Nc2ccc(C(F)(F)F)cc2)[C@H](C)CN([C@@H](C)CO)S3(=O)=O)cc1`: “inactive”; for `C[C@H](CO)N1C[C@H](C)[C@H](CN(C)S(=O)(=O)c2cn(C)cn2)Oc2ccc(N(C)C)cc2CC1=O`: “inactive”; for `CC(=O)N1CCN(CCOc2ccc(C3CCN(C4=Nn5c(nnc5C(F)(F)F)CC4)CC3)cc2)CC1`: “active”. Turning to `C[C@@H]1CCCCO[C@@H](CN(C)Cc2ccc(C(F)(F)F)cc2)[C@@H](C)CN([C@H](C)CO)C(=O)c2cc(NC(=O)Nc3ccc(F)cc3)ccc2O1`, the cytotoxicity call was “inactive”. For `O=C(C[C@H]1C=C[C@@H](NC(=O)c2cccc(F)c2)[C@@H](CO)O1)NCCN1CCCC1`, the cytotoxicity call was “inactive”. Turning to `C[C@@H]1CN([C@H](C)CO)C(=O)Cc2cc(NC(=O)CCCCCC(=O)Nc3ccccc3N)ccc2O[C@@H]1CN(C)Cc1ccc(Cl)c(Cl)c1`, the cytotoxicity call is “active”. The same measure for `C[C@H](CO)N1C[C@H](C)[C@@H](CN(C)Cc2ccncc2)Oc2ccc(NC(=O)Nc3ccc(C(F)(F)F)cc3)cc2CC1=O`: “active”.

With `Nc1ncn(C2OC(CO)C(O)C2O)c(=O)n1` (stereo unspecified), the cytotoxicity call is “active”.

As for `N[C@@H](Cc1cc(I)c(Oc2ccc(O)c(I)c2)c(I)c1)C(=O)O`, the cytotoxicity call was “inactive”.

With `C[C@@H]1CN([C@H](C)CO)C(=O)Cc2cc(NC(=O)Cc3cn(C)c4ccccc34)ccc2O[C@H]1CN(C)Cc1ccc(C(F)(F)F)cc1`, the cytotoxicity call is “inactive”. The result for `NCCc1cc2nc(-c3ccncc3)ccn2n1` reads “inactive”. The same measure for `C[C@H](CO)N1C[C@H](C)[C@@H](CN(C)Cc2ccc(C(=O)Nc3ccccc3N)cc2)OCc2cnnn2CCCC1=O`: “inactive”.

For `Cl.N=C(NN=Cc1ccc(Cl)cc1)NN=Cc1ccc(Cl)cc1`, the cytotoxicity call was “inactive”. `C[C@H]1CN([C@@H](C)CO)C(=O)c2cccc(NC(=O)c3ccc(-c4nccs4)cc3)c2O[C@H]1CN(C)C(=O)Nc1ccc(F)cc1`: the cytotoxicity call is “inactive”. The same measure for `COc1ccc(S(=O)(=O)Nc2ccc3c(c2)C(=O)N([C@@H](C)CO)C[C@H](C)[C@@H](CN(C)C(=O)Nc2cccc4ccccc24)OCCCC[C@@H](C)O3)cc1`: “inactive”; for `Cc1noc(C)c1NC(=O)N(C)C[C@H]1Oc2ccc(NC(=O)Cn3cnnn3)cc2CC(=O)N([C@H](C)CO)C[C@@H]1C`: “inactive”. The result for `CO[C@H]1C[C@@H](O[C@@H]2/C(C)=C/C[C@@H]3C[C@@H](C[C@]4(CC[C@H](C)[C@@H](C5CCCCC5)O4)O3)OC(=O)[C@@H]3C=C(C)/C(=N/O)[C@H]4OC/C(=C\C=C\[C@@H]2C)[C@]43O)O[C@@H](C)[C@@H]1O` reads “inactive”. The same measure for `C[C@@H]1CN([C@H](C)CO)C(=O)c2cc(NC(=O)Nc3ccc(C(F)(F)F)cc3)ccc2O[C@@H](C)CCCCO[C@@H]1CN(C)S(=O)(=O)c1ccc(Cl)cc1`: “inactive”; for `Cc1ccnc(NC(=O)Cn2cnc3c2c(=O)n(C)c(=O)n3C)n1`: “inactive”; for `Cc1noc(C)c1NC(=O)Nc1ccc2c(c1)CC(=O)N([C@H](C)CO)C[C@@H](C)[C@@H](CN(C)Cc1ccc(Cl)c(Cl)c1)O2`: “inactive”.

Take `COc1ccc(NC(=O)N(C)C[C@H]2OCCCC[C@H](C)Oc3ccc(NC(=O)C4CCCCC4)cc3C(=O)N([C@H](C)CO)C[C@H]2C)cc1`: the cytotoxicity call is “inactive”.

Consider `C[C@@H]1CN([C@H](C)CO)C(=O)c2cc(NC(=O)Cc3ccccc3)ccc2O[C@@H](C)CCCCO[C@@H]1CN(C)C(=O)CCC(F)(F)F`, for which the cytotoxicity call was “inactive”. The same measure for `COc1ccc(S(=O)(=O)N(C)C[C@@H]2Oc3ccc(NS(=O)(=O)c4cn(C)cn4)cc3C(=O)N([C@H](C)CO)C[C@@H]2C)cc1`: “inactive”; for `C[C@@H]1CCCCO[C@@H](CN(C)C(=O)Nc2ccc(F)cc2)[C@H](C)CN([C@H](C)CO)C(=O)c2cc(NC(=O)C3CCCCC3)ccc2O1`: “inactive”; for `COc1ccc(S(=O)(=O)N(C)C[C@H]2OCCCC[C@H](C)Oc3ccc(NC(=O)C4CCCCC4)cc3C(=O)N([C@@H](C)CO)C[C@H]2C)cc1`: “inactive”. The result for `O=C(N/N=C/c1ccc(B(O)O)cc1)c1ccccc1O` reads “inactive”.

As to `C[C@H]1CN([C@@H](C)CO)C(=O)Cc2cc(NC(=O)CCC(F)(F)F)ccc2O[C@H]1CN(C)Cc1ccc(C(=O)Nc2ccccc2N)cc1`, the cytotoxicity call is “active”.

Turning to `C[C@H]1CCCCO[C@H](CN(C)Cc2ccccc2)[C@@H](C)CN([C@@H](C)CO)C(=O)c2cc(NC(=O)Nc3ccc(C(F)(F)F)cc3)ccc2O1`, the cytotoxicity call is “active”. The result for `Cc1noc(C)c1NC(=O)N(C)C[C@@H]1OCCCC[C@H](C)Oc2ccc(NC(=O)NC3CCCCC3)cc2C(=O)N([C@@H](C)CO)C[C@@H]1C` reads “inactive”; that for `COc1ccc(NC(=O)N2C[C@H](O)COC[C@@H]3O[C@@H](CC(=O)NCc4ccccc4OC)CC[C@H]32)cc1`, “inactive”; that for `C[C@@H]1CN([C@@H](C)CO)S(=O)(=O)c2ccc(C#Cc3ccccc3)cc2O[C@H]1CN(C)C(=O)CN(C)C`, “inactive”.

For `CC(=O)N1[C@@H]2Cn3c(ccc(-c4ccccc4)c3=O)[C@H]1[C@@H](C(=O)N1CCN(C)CC1)[C@@H]2CO`, the cytotoxicity call was “inactive”.

Take `O=C(O)c1ccc(O)c(O)c1`: the cytotoxicity call was “inactive”. Consider `C[C@@H]1CN([C@@H](C)CO)C(=O)c2cc(-c3ccc(C(=O)N(C)C)cc3)cnc2O[C@@H]1CN(C)C(=O)c1cccnc1`, for which the cytotoxicity call is “inactive”.

Turning to `C[C@H](CO)N1C[C@H](C)[C@H](CN(C)C(=O)Nc2ccc(C(F)(F)F)cc2)OCCCC[C@H](C)Oc2ccc(NC(=O)Nc3cccc4ccccc34)cc2C1=O`, the cytotoxicity call is “inactive”. Turning to `C[C@@H]1CCCCO[C@H](CN(C)S(=O)(=O)c2ccc(Cl)cc2)[C@@H](C)CN([C@H](C)CO)C(=O)c2cc(NC(=O)c3ccccc3)ccc2O1`, the cytotoxicity call is “inactive”.

Turning to `COc1ccc(S(=O)(=O)N(C)C[C@H]2Oc3c(cccc3N(C)C)C(=O)N([C@H](C)CO)C[C@@H]2C)cc1`, the cytotoxicity call was “inactive”.

With `COc1ccc(S(=O)(=O)N(C)C[C@H]2OCCCC[C@H](C)Oc3ccc(NC(=O)c4ccccc4)cc3C(=O)N([C@H](C)CO)C[C@@H]2C)cc1`, the cytotoxicity call was “inactive”.

On to `C[C@@H]1CN([C@H](C)CO)C(=O)Cc2cc(NC(=O)Nc3ccc(F)cc3)ccc2O[C@H]1CN(C)Cc1ccc(Cl)c(Cl)c1`, for which the cytotoxicity call was “inactive”.

Turning to `COc1cccc(S(=O)(=O)N(C)C[C@@H]2Oc3ncc(-c4cccc(C(=O)N(C)C)c4)cc3C(=O)N([C@@H](C)CO)C[C@H]2C)c1`, the cytotoxicity call was “inactive”. The result for `O=C(C[C@@H]1CC=CC[C@H](NC(=O)OCC2c3ccccc3-c3ccccc32)C(=O)O[C@H](c2ccccc2)CNC1=O)N[C@H](CO)Cc1ccccc1` reads “inactive”. The same measure for `C[C@H]1CCCCO[C@@H](CN(C)C(=O)C2CCCCC2)[C@@H](C)CN([C@@H](C)CO)C(=O)c2cc(NC(=O)Nc3ccc(C(F)(F)F)cc3)ccc2O1`: “active”; for `Cc1ccc(S(=O)(=O)Nc2ccc3c(c2)CC(=O)N([C@H](C)CO)C[C@@H](C)[C@@H](CN(C)Cc2ccc(Cl)c(Cl)c2)O3)cc1`: “active”; for `Clc1ccc2c(c1)C(N1CCNCC1)=Nc1ccccc1O2`: “active”. The result for `C[C@@H]1CN([C@@H](C)CO)C(=O)c2cccc(NS(C)(=O)=O)c2O[C@@H]1CN(C)S(=O)(=O)c1ccc(Cl)cc1` reads “inactive”; that for `C[C@H](CO)N1C[C@H](C)[C@H](CN(C)Cc2ccncc2)Oc2ccc(NS(=O)(=O)c3ccc(F)cc3)cc2CC1=O`, “inactive”. Regarding `C[C@H]1CN([C@@H](C)CO)C(=O)c2cccc(NC(=O)C3CCCCC3)c2O[C@H]1CN(C)Cc1ccc(-c2ccccc2)cc1`, the cytotoxicity call is “inactive”.
